Source: PubChem BioAssay (Tox21)
Inconclusive results are not listed. Values without a mark were called inactive. Active and inactive are the calls of the source. Calls follow the shape of the dose curve; as a rule, active = well fitted activation curve with a large enough effect in the repeat runs; inconclusive = weak or mixed curves; inactive = flat fitted curve, though single readings scatter.

Experiment: A CellTox Green Cytotoxicity Assay to monitor cytotoxicity in HepG2 cells - 24 hour (AID 1224878); also: nearly all actives have a fitted effect of over 45% in size
Conditions: CellTox Green fluorescence; series mostly up to 76.8 µM
Text: National Center for Advancing Translational Sciences [NCATS]
NIH Chemical Genomics Center [NCGC]
U.S. Environmental Protection Agency [EPA]
National Institutes of Environmental Health Sciences [NIEHS]
National Toxicology Program [NTP]
Cell-based models are critical for drug discovery. Determining the natural cytotoxic effects resulting from test compounds is an essential research activity. A CellTox Green Cytotoxicity Assay to monitor cytotoxicity in real time of continues cell culture during 40 hours of the compound treatment was used to screen Tox21 10K library compounds in HepG2 cells. CellTox Green Cytotoxicity Assay is a nonlytic, homogeneous, biofluorescent method to measure cytotoxicity in cell culture after experimental manipulation. The assay system uses a proprietary asymmetric cyanine dye that is excluded from viable cells but preferentially stains the dead cell's DNA. […] Viable cells produce no appreciable increases in fluorescence. Therefore, the fluorescence signal produced by the binding interaction with dead cell DNA is proportional to cytotoxicity.
The mixture of HepG2 cell suspension and reagents were dispensed at 600cells/6 ul/well in 1536-well tissue culture treated black solid bottom plates using a Multidrop dispenser. After the assay plates were incubated at a 37 C/5% CO2 incubator for 5 hours, 23 nL of compounds dissolved in DMSO, positive and negative controls was transferred to the assay plate by a pintool work station. The plates were incubated at 37 C for 40 hours. The fluorescence intensity were measured at 0h, 8h, 16h, 24h, 32h and 40h time points using ViewLux plate reader during compound treatment.
% is scaled to controls: 0 for no effect and ±100 for the full control effect.

Structure (SMILES)	outcome	cytotoxicity
CNS(=O)(=O)CCc1ccc2[nH]cc(C3CCN(C)CC3)c2c1	inactive	–
COc1ccc(-c2cc(=O)c3c(O)cc(O[C@@H]4O[C@H](CO[C@@H]5O[C@@H](C)[C@H](O)[C@@H](O)[C@H]5O)[C@@H](O)[C@H](O)[C@H]4O)cc3o2)cc1O	inactive	–
CC(C)(C)c1n[nH]c(=S)n(N)c1=O	inactive	–
N[C@@H](CCC(=O)Nc1ccc([N+](=O)[O-])cc1)C(=O)O	inactive	–
N#Cc1ccc(C(=O)O)cc1	inactive	–
CC1(C)S[C@@H]2[C@H](N=CN3CCCCCC3)C(=O)N2[C@H]1C(=O)O	inactive	–
NS(=O)(=O)c1ccc(NC(=O)CCC(=O)O)cc1	inactive	–
CNC(=O)[C@H]1O[C@@H](n2cnc3c(NCc4cc(Cl)ccc4OCc4cc(C)no4)ncnc32)[C@H](O)[C@@H]1N	inactive	–
COc1ccc2nc(SCc3ncc(C)c(OC)c3C)[nH]c2c1	inactive	–
O=C(Nc1ccc(Cl)c(Cl)c1)C1CC1	inactive	–
CC(=O)NCCCCCC(=O)O	inactive	–
C=C(C)C(=O)OCCOP(=O)(O)OCCOC(=O)C(=C)C	inactive	–
Cc1cccc(C)c1NC(=O)c1ccccc1C(=O)O	inactive	–
CC(S)C(=O)NCC(=O)O (stereo not given)	inactive	–
O=C(NCC(O)CO)c1c(I)c(C(=O)NCC(O)CO)c(I)c(N(CCO)C(=O)CO)c1I (stereo not given)	inactive	–
CC(=O)Nc1ccc(S(=O)(=O)Cl)cc1	inactive	–
CN(C)C(=O)CNC(=O)Cc1ccccc1	inactive	–
COc1ccc2c(c1)C(=O)N(CCc1ccc(S(=O)(=O)NC(=O)NC3CCCCC3)cc1)C(=O)C2(C)C	inactive	–
CC1=CCC(C(C)C)=CC1	inactive	–
CCCCCCCCCCl	inactive	–

Structure (SMILES)	outcome	cytotoxicity
NC(CO)C(=O)NNCc1ccc(O)c(O)c1O (stereo not given)	inactive	–
CC(=O)N[C@@H](CCC(=O)O)C(=O)O	inactive	–
Nc1ccc([N+](=O)[O-])c(N)c1	inactive	–
Cc1cc(C(C)(C)C)c(O)c(C)c1CC1=NCCN1	inactive	–
Cc1cccc(OCC(O)CNC(C)(C)C)c1C (stereo not given)	inactive	–
COc1cc(N)ccc1C	inactive	–
Oc1ccccc1-c1nnco1	inactive	–
CCCCCOC(=O)CCC	inactive	–
CC(COC(C)(C)C)OCCCO (stereo not given)	inactive	–
CCCCOC(=O)c1ccccc1	inactive	–
COCCOCCOCCOCCOCCO	inactive	–
COc1cc2c(cc1OC)C(=O)CC2	inactive	–
CN1CCN(CC(=O)N2c3ccccc3C(=O)Nc3cccnc32)CC1	–	-12.6% [at 6.97 µM]
COC(=O)CCCCCCCC(=O)OC	inactive	–
CCCOC(=O)C(C)O (stereo not given)	inactive	–
CCOCCOCCOCC	inactive	–
O=P(O)(O)OP(=O)(O)O	inactive	–
c1ccc2nccnc2c1	inactive	–
CC(C)(C)c1nnc(NS(=O)(=O)c2ccc(N)cc2)s1	inactive	–
CCCCOCCOC(=O)COc1nc(Cl)c(Cl)cc1Cl	inactive	–
